Experimental data published in PubChem BioAssay AID463173 (ICCB-Longwood Screening Facility, Harvard Medical School, 2010).
The campaign covered roughly 52,000 compounds. About 1,700 (3.3%) were called active. Many of the other results were omitted from the sample, so actives are more common in it than they were. A number with no mark means an inactive call. Cut-off read from the data, not from the text of the source: active = survival mostly below about 52% (no sharp cut-off); inactive = mostly above about 56%.

These molecules were tested on Wild type (assay: growth inhibition of S. aureus wild type versus tarO mutant, primary screen, teichoic acid synthesis inhibitors, RN4220, OD600 (AID 463173)). Details: S. aureus RN4220 wild type/DeltatarO growth, OD600, 18 h, stronger effect = lower value, screened at 18.75 µg/mL (by protocol).
For CCCCN1CC(c2nc3ccccc3n2CCCCOc2c(C)cccc2C)CC1=O (stereo not drawn), the survival was 61%.
CCOc1ccc(C(=O)Nc2ccc(OCc3cc(=O)n4cccc(C)c4n3)cc2)cc1 was tested, and the survival was 14% (active).
Cc1cccc(CNC(=O)Cn2ccc3cc(S(=O)(=O)N4CCC(C)CC4)ccc32)c1 showed a survival of 67%.
CC1CCN(C(c2ccccc2)c2sc3nc(-c4ccco4)nn3c2O)CC1 (stereo not drawn) gave a survival of 68%.
CCOC(=O)c1cnc2ccccc2c1Nc1ccc(N2CCOCC2)cc1 was tested, and the survival was 68%.
COc1ccc(CNCc2ccc3c(c2)n(C)c(=O)n3C)cc1 showed a survival of 90%.
Cc1ccc(CNC(=O)C(=O)NCC(c2ccco2)S(=O)(=O)c2cccs2)cc1 (stereo not drawn) was tested, and the survival was 75%.
In the case of COc1ccccc1C(=O)Nc1ccccc1C(=O)OCc1cc(=O)n2ccsc2n1, the survival is reported as -6% (active).
O=C(CSc1nccn1Cc1ccc(F)cc1)Nc1nc2ccccc2s1 showed a survival of 82%.
With COC(=O)c1c(NC(=O)COc2cc(C)c(Cl)c(C)c2)sc2c1CCCC2 the survival was 140%.
CCc1ccccc1NC(=O)Cn1c(SCc2ccc(F)cc2)nc2ccncc21 was tested, and the survival was 48%.
With Cc1ccc(-n2c(=O)[nH]c3cc(C(=O)NCCc4ccccc4)ccc3c2=O)cc1 the survival was 85%.
For Cc1cc(C)cc(C(=O)N(Cc2nc(-c3ccc(Cl)cc3)no2)C(C)C)c1, the survival was 17%.
With Cc1ccc(NC(=O)c2cc(S(=O)(=O)NCCC3=CCCCC3)ccc2F)cc1C the survival was -3% (active).
In the case of COc1ccc(OC)c(C2Nc3c(C)cc(C)cc3-c3cc(C)nn32)c1 (stereo not drawn), the survival is reported as -14% (active).
Cc1ccc(C(=O)c2cn(Cc3ccc(F)cc3)c3nc(C)ccc3c2=O)cc1 showed a survival of 95%.
With CCCCN(C)CCCNC(=O)c1cc(-c2ccc(Br)s2)nc2ccccc12 the survival was 26% (active).
Work on CCCCn1c(Cc2ccccc2)nnc1SCC(=O)NC yielded a survival of 104%.
For Cc1ccc(C2C=C(c3ccc(Cl)cc3)Nc3nc(NS(=O)(=O)c4ccccc4)nn32)cc1 (stereo not drawn), the survival was 75%.
COc1cccc(NC(=O)CCc2nnc3n(CC(C)C)c(=O)c4ccccc4n23)c1 showed a survival of 92%.
In the case of Cc1cc(Br)ccc1NC(=O)C1CCN(S(=O)(=O)c2ccc(Br)s2)CC1, the survival is reported as 70%.
With Cc1cc(C)c2c(NC(=O)c3ccccc3Cl)c(C(=O)Nc3ccc(C)c(C)c3)sc2n1 the survival was 64%.
Molecule O=C(/C=C/c1ccco1)OCCN1CCOCC1 has a survival of 92%.
CCOc1ccc(-c2c(C)nn3c(C)c(C(=O)NCCN(C)C)cnc23)cc1OCC was tested, and the survival was 87%.
For CSc1ncc(C(=O)N2CCN(c3cccc(Cl)c3)CC2)c(C)n1, the survival was -3% (active).
With CC1=Nc2cc(C(=O)N3CCC(C)CC3)ccc2Sc2ccc(Cl)cc21 the survival was 81%.
For CCOc1ccc(NC(=O)C2CCN(S(=O)(=O)c3c(C)noc3/C=C/c3ccco3)CC2)cc1, the survival was 73%.
In the case of Oc1c(C(c2ccccc2)N2CCCC2)sc2nc(-c3ccco3)nn12 (stereo not drawn), the survival is reported as -3% (active).
COc1ccc2cc(CNc3ccc(C)cc3)c(=O)n(CC(=O)Nc3cccc(Cl)c3C)c2c1 showed a survival of 73%.
Cc1ccc(-c2nnc3c4ccccc4c(-c4ccccc4)nn23)cc1 gave a survival of 123%.
For Cc1ccc(Nc2ccc(N3CCN(C(=O)c4ccc([N+](=O)[O-])cc4Cl)CC3)nn2)cc1, the survival was 129%.
With COc1ccc(S(=O)(=O)NCCc2csc(-c3ccc(F)cc3)n2)cc1F the survival was 81%.
O=C(CSc1c2c(nc3cc(Cl)ccc13)CCCC2)N1CCN(c2ccccc2F)CC1 gave a survival of 69%.
With CCOC(=O)c1c(NC(=O)c2ccccc2OCC)sc2c1CCC(CC)C2 (stereo not drawn) the survival was -1% (active).
COc1ccccc1OCCSc1ncnc2nc[nH]c12 was tested, and the survival was 105%.
For COCCNC(=O)c1cnn(-c2cccc(C)c2)c1-n1cccc1, the survival was 99%.
In the case of CC(C)c1ccc(-c2nnn(CC(N)=O)n2)cc1, the survival is reported as 115%.
With Cn1cc(CN(C(=O)Nc2ccccc2)C2CCCCC2)c2ccccc21 the survival was -1% (active).
For Cc1ccc(C(=O)Nc2c(C)nc3ccccn3c2=O)cc1C, the survival was 69%.
COc1ccccc1Nc1sc(C(=O)c2ccc3c(c2)OCO3)c(N)c1S(=O)(=O)c1ccccc1 gave a survival of 83%.
Cc1cccc(N2CCN(C(=O)C3CCN(c4ncnc5c4nc4n5CCCCC4)CC3)CC2C)c1 (stereo not drawn) was tested, and the survival was 1% (active).
For Cc1ccc(N(C)C(=O)c2noc3c2CCCCC3)cc1C, the survival was 73%.
Cc1oc2ncn(CC(C)C)c(=O)c2c1C(=O)N1CCN(c2ccc(F)cc2)CC1 showed a survival of 57%.
Work on Cc1cc(=O)n(Cc2ccccc2)c2c1c(C)nn2-c1ccccc1 yielded a survival of 72%.
Cc1cccc(N2CCN(C(=O)c3noc4c3COc3ccc(C)cc3-4)CC2C)c1 (stereo not drawn) gave a survival of 80%.
COc1cccc(C(=O)Nc2cccc(OCc3cc(=O)n4cccc(C)c4n3)c2)c1 showed a survival of 134%.
For CCc1ccccc1NC(=O)[C@@H](c1ccccc1)N1Cc2ccccc2C1=O, the survival was 22%.
COc1ccc(C(=O)Nc2c(C(=O)c3ccccc3)oc3ccccc23)cc1 gave a survival of 75%.
With CCCCCC(=O)N1c2ccccc2C(C)(c2ccccc2)CC1(C)C (stereo not drawn) the survival was -2% (active).
Work on Cc1cccc(N(C)S(=O)(=O)c2cc3c(cc2Cl)NC(=O)CO3)c1 yielded a survival of 75%.
With CCOc1ccc(CCNC(=O)c2cn(-c3cccc(OC)c3)c(=O)c3ccccc23)cc1 the survival was 87%.
CN(c1ccccc1)S(=O)(=O)c1ccc(NC(=O)c2nc(S(C)(=O)=O)ncc2Cl)cc1 was tested, and the survival was 2% (active).
Cc1ccc(CNc2cc(C)nc3nc(-c4ccc(C)cc4)nn23)cc1 was tested, and the survival was 66%.
CCOC(=O)c1cccc(NC(=O)C(C)n2c(C)c3cnn(-c4ccccc4)c(=O)c3c2C)c1 (stereo not drawn) showed a survival of 128%.
Molecule CCCCC1CCC(C(=O)N2CC(=O)Nc3ccc(Cl)cc3C2c2ccc(F)cc2)CC1 (stereo not drawn) has a survival of 71%.
Cc1ccc(Nc2c(-c3cccc(Cl)c3)nc3cccc(C)n23)cc1 was tested, and the survival was 22%.
Work on O=C(CSc1ncc2c(n1)-c1cc(Cl)ccc1N(Cc1ccccc1)S2(=O)=O)NCCc1ccccc1 yielded a survival of 113%.
Molecule COc1ccc(-c2nc(CSCC(=O)N3CCN(c4ccc(OC)cc4)CC3)c(C)o2)cc1 has a survival of 81%.
CCC(C)c1ccc(OCC(=O)Nc2cccc(-c3nc4ncccc4o3)c2)cc1 (stereo not drawn) was tested, and the survival was 6% (active).
With CCOc1ccccc1NC(=O)Cn1c(=O)ccc2cc(S(=O)(=O)N3CCC(C)CC3)ccc21 the survival was 65%.
COc1ccc(NC(=O)CN2C(=O)CCc3cc(S(=O)(=O)N4CCOCC4)ccc32)c(OC)c1 gave a survival of 66%.
COc1ccc(OC)c(NC(=O)c2cc(S(=O)(=O)NCCc3ccc(Cl)cc3)ccc2F)c1 was tested, and the survival was 79%.
In the case of Cc1nc2nc(SCC(=O)NCCc3ccc(Cl)cc3)nn2c(C)c1Cc1ccccc1Cl, the survival is reported as 80%.
CCOc1ccc(CCNC(=O)Cn2nc(C)c3c(C)n(-c4ccccc4)nc3c2=O)cc1OCC gave a survival of 19%.
For Cc1ccc(-n2c(=O)c3c(C)c(C)sc3n(Cc3ccc(F)cc3Cl)c2=O)cc1C, the survival was 60%.
CCc1nnc2c3ccccc3nc(N3CCN(c4cc(Cl)ccc4C)CC3)n12 showed a survival of 126%.
Work on COc1ccc(S(=O)(=O)n2nc(C)c(S(=O)(=O)N3CCCCCC3)c2C)cc1C yielded a survival of 55%.
CCOC(=O)c1oc2c(c1C)-c1nn(Cc3cccc(Cl)c3)cc1CC2 gave a survival of 66%.
COc1ccc(-n2ccnc(NCc3cccs3)c2=O)cc1OC showed a survival of 80%.
Work on CCN(C(=O)c1cc2c(Cl)nc3ccccc3c2s1)c1cccc(Cl)c1 yielded a survival of 76%.
COc1ccccc1NC(=O)c1c(NC(=O)Cc2ccccc2)sc2c1CCC(C(C)(C)C)C2 (stereo not drawn) showed a survival of 102%.
CN(C)C(=O)Cn1c2[n+](c3ccccc31)CC(O)CS2 (stereo not drawn) gave a survival of 103%.
For O=C(CSc1ccc2ccccc2n1)Nc1nsc(-c2ccc(Cl)cc2)n1, the survival was 68%.
With CCCN(C(=O)c1cc2c(s1)-c1ccccc1OC2)c1ccc(C(C)C)cc1 the survival was 5% (active).
For N#C/C(=C\c1ccccc1)C(=O)Nc1sc2c(c1C(N)=O)CCC2, the survival was 75%.
Work on O=C(CCC1N=C2c3ccccc3N=C(SCc3ccccc3F)N2C1=O)NCc1ccc(F)cc1 (stereo not drawn) yielded a survival of 73%.
O=C(CCCSc1nc(-c2ccco2)cc(C(F)(F)F)n1)NCC1CCCO1 (stereo not drawn) was tested, and the survival was 108%.
Fc1ccc(-c2ccc(NCc3ccccc3)nn2)cc1 showed a survival of 119%.
Work on COc1ccccc1NC(=O)C1CCN(C(=O)c2ccccc2)CC1 yielded a survival of 94%.
CCc1ccc(-c2cc(C)no2)cc1S(=O)(=O)NCc1ccco1 was tested, and the survival was 76%.
Molecule Cc1ccc(NC(=O)N2CCN(c3cc(-c4noc(C)n4)ccc3C)CC2)c(C)c1 has a survival of 72%.
NC(=O)C1CCN(c2nc(C3CC3)nc3c2nnn3Cc2ccccc2Cl)CC1 gave a survival of 108%.
O=C(CC(c1cccs1)N1Cc2ccccc2C1=O)Nc1ccc(Cl)cc1 (stereo not drawn) was tested, and the survival was 129%.
CCN(CC)S(=O)(=O)c1ccc2c(c1)N(CC(=O)Nc1cccc(C)c1C)C(=O)C1CCCN21 (stereo not drawn) was tested, and the survival was -4% (active).
In the case of CCOC(=O)Cn1c(=O)oc2cc(S(=O)(=O)N3CCN(c4ccc(C(C)=O)cc4)CC3)ccc21, the survival is reported as 81%.
In the case of CCc1nnc(SCc2c(F)cccc2Cl)c2cc3sccc3n12, the survival is reported as 88%.
For CCOC(=O)c1cccc(Nc2ccc3cc(S(=O)(=O)N4CCCCC4)ccc3n2)c1, the survival was -3% (active).
For COC(=O)c1ccc(NC(=O)C2(S(=O)(=O)c3ccc(C)cc3)CC2)cc1, the survival was 133%.
For Cc1nc2ccc(S(=O)(=O)NC(C(=O)NCc3ccc(Cl)cc3)C(C)C)cc2s1 (stereo not drawn), the survival was 133%.
In the case of Cc1ccc(CS(=O)(=O)c2ncc(Cl)c(C(=O)Nc3nc4ccc(F)cc4s3)n2)cc1, the survival is reported as 20%.
With CCCCCNC(=O)c1ccc2c(c1)ncn2-c1cccc(C)c1 the survival was -3% (active).
In the case of Cc1oc2ncn(CC(C)C)c(=O)c2c1C(=O)Nc1cccc(C(F)(F)F)c1, the survival is reported as -3% (active).
O=C(Nc1nnc(C(F)(F)F)s1)c1ccccc1 gave a survival of 74%.
